# Bioassay records as filed in PubChem.
# D1 agonist: activates the human D1 dopamine receptor. P21728. actives 1% (n = 360,000). AID 504660. HEK293 T-REx D1 cells, calcium flux, agonist mode. activation, % at 2 µM; in the data active = activation above about 30%; also: 0% is about no effect
#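 Agonism was scored from calcium flux recorded over 180 s (1 read/s) after pintool compound addition, following a 10-cycle baseline. Cells were inducible force-coupled HEK293 TREx D1, plated overnight at 30 C and loaded with no-wash calcium dye.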
# D1 antag: antagonists of human D1 dopamine receptor | actives 3.2% (n = 360,000) | activity change, negative = inhibition, % at 10 µM | HEK293 TREx D1 cells, calcium flux, dopamine EC80; stronger effect = lower value | P21728; in the data active = activity change below about -30%; also: % is scaled to controls: 0 for no effect and ±100 for the full control effect
#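 Antagonism measured as reduced calcium response to an EC80 dopamine addition following 180 s compound pre-read; cells were inducible HEK293 Trex D1 plated overnight at 30 C, read kinetically at 1 cycle/sec.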
# D3 antag: D3 dopamine receptor (human) antagonism; P35462; D3R cells, DiscoveRx beta-arrestin luminescence, antagonist mode; stronger effect = lower value; max response, negative = inhibition, %; actives 2.5% (n = 360,000); AID 652054; in the data active = max response below about -50%; inconclusive = no clear call, values can overlap the other calls; also: % is scaled to controls: 0 for no effect and ±100 for the full control effect
# Target sequence (P35462 whole entry, looked up): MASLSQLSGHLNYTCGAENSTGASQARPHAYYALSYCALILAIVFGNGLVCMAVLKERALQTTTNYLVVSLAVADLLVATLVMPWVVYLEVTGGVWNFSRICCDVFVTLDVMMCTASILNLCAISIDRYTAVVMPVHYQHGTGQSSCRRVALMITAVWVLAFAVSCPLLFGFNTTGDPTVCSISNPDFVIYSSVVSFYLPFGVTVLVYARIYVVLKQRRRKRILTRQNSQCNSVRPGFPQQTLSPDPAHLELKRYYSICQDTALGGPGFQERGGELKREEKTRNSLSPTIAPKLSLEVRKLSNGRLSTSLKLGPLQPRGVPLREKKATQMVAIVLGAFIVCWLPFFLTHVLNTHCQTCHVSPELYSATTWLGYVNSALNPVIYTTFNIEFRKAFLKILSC
#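 Cells plated overnight at 1500 cells/well, then exposed to library compounds with dopamine controls for 90 minutes at 37 degrees C. DiscoveRx reagent added for 30–60 minutes at room temperature; luminescence read, quantitative HTS format.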
# D3 ag: activates the human D3 dopamine receptor. max activation, %. actives 0.58% (n = 410,000). D3R DiscoveRx beta-arrestin cells, luminescence, 90 min. P35462; in the data active = max activation above about 30%; also: 0% is about no effect
#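 Agonist-mode cell screen: cells plated at 1500/well and incubated overnight at 37 °C, then exposed to library compounds for 90 min at 37 °C. Detection reagent was added for 30–60 min at room temperature, and luminescence was read.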
# D1 PAM: enhances dopamine response at the human D1 receptor | HEK293 TREx D1 cells, calcium flux, dopamine EC20 potentiation | P21728 | potentiation, % at 10 µM | actives 0.036% (n = 360,000); in the data active = potentiation above about 30%; also: 0% is about no effect
# An asterisk follows results filed as active; ? = inconclusive; / = not tested or not shown; ! = not confirmed by another sample. Sampled rows, rich in hits. Any-hit rate of the full collection: about 6%.
SMILES,D1 agonist,D1 antag,D3 antag,D3 ag,D1 PAM
CCCCC(=O)NC(c1ccc(N(CC)CC)cc1)c1ccc2cccnc2c1O (stereo not drawn),7,-5,-4,32*,-5
CCOC(=O)N1CCN(C(=O)CNC(=O)c2nn(-c3ccc(OC)cc3OC)c(=O)c3ccccc23)CC1,-3,-17,5,2,-1
CCOC(=O)CSc1nc2c(sc(=S)n2-c2ccc(CC)cc2)c(=O)[nH]1,3,2,100,3,-4
Cc1ccc(OCCCCNC2CCCC(C)C2C)c(C)c1 (stereo not drawn),42*,22,-21,-13,0
CC(=O)c1cccc(-n2c(=O)c3c4c(sc3n(CC(=O)c3ccc(Cl)cc3)c2=O)CN(C(C)=O)CC4)c1,-1,15,/,-7,0
Cc1cc(NS(=O)(=O)c2ccc(Nc3nc(-c4ccc(C)c(C)c4)cs3)cc2)no1,68*,-11,-20,4,-11
O=c1c(O)c(-c2ccccc2)oc2ccccc12,/,/,-28,3,/
COc1ccc([C@H]2CC(=O)C=C(c3ccc(OC)c(OC)c3)C2)cc1,1,-13,32,5,-3
Cc1ccc(C(=O)Nc2cccc(O)c2)cc1S(=O)(=O)N1CCCCCC1,1,-33*!,-11,-4,-3
CC1CC(=S)Nc2ccccc2S1 (stereo not drawn),-1,14,-77*,-2,-2
CCN(CCCNC(=O)CN1N=C(c2ccccc2)CCC1=O)c1cccc(C)c1,-4,13,/,41*,-1
Cc1[nH]n(C(N)=S)c(=O)c1N=Nc1cccc(C(F)(F)F)c1,-1,-3,-16,4,-5
COC(=O)CC1C(=O)NCCN1C(=O)c1oc2c(C)c(C)ccc2c1C (stereo not drawn),/,/,20,6,/
Cc1onc(-c2c(Cl)cccc2Cl)c1C(=O)NCC1CCCO1 (stereo not drawn),2,-13,-105*,9,-4
O=C1c2cccc3c(O)ccc(c23)C(=O)N1c1ccc(Cl)cc1,470*,8,3,2,19
CCOC(=O)C1CCN(c2nc3ccccc3nc2C(C#N)C(=O)NCCc2ccccc2)CC1 (stereo not drawn),0,-30*,/,/,-1
Cc1cccc(/C=C/C(=O)c2cc(Br)ccc(=O)c2O)c1,4,20,-59*,-7,-1
O=C(NCc1ccc2c(c1)OCO2)c1cc(-c2ccccc2Cl)on1,6,27,-59*,0,-9
CN1CCN(S(=O)(=O)c2ccc(NC(=O)c3ccc(Br)o3)cc2)CC1,5,4,9,25,-10
CC(OC(=O)CCCN=C1NS(=O)(=O)c2ccccc21)C(=O)c1ccccc1 (stereo not drawn),45*,-1,3,4,0
C/C(=N\NC(=O)c1ccncc1)c1cc2ccccc2oc1=O,4,-34*,6,1,2
Nc1ncnc2c1ncn2[C@@H]1O[C@H](CNC(=O)[C@H](N)Cc2cscn2)[C@@H](O)[C@H]1O,/,/,-84*,-2,/
O=C(NCc1ccncc1)c1cc(F)c(F)cc1Cl,0,-40*,3,24,-4
CCOC(=O)c1cccc(NC(=O)C(C)n2c(C)c3cnn(-c4ccccc4)c(=O)c3c2C)c1 (stereo not drawn),21,10,/,-6,-1
CCOC(=O)c1sc(NC(=O)c2nc3ncccn3n2)c(C(=O)OC)c1C,0,-14,/,0,3
SMILES,D1 agonist,D1 antag,D3 antag,D3 ag,D1 PAM
CCOc1ccc(C(=O)Nc2ccc(-c3cc4ccccc4oc3=O)cc2)cc1Br,1,1,/,-2,0
Cc1sc(NC(=O)c2ccccc2)c(C(c2ccccn2)N2CCN(CCO)CC2)c1C (stereo not drawn),108*,-5,3,-2,-2
CC(=O)Nc1ccc(S(=O)(=O)N2CCN(c3cc(C)ccc3C)CC2)cc1,2,7,-28,-3,0
O=C(CSc1cc(Cl)ccc1Cl)NC1CCCc2ccccc21 (stereo not drawn),4,6,-10,1,1
C=C[C@@H]1c2cc(C)ccc2N(S(=O)(=O)c2ccc(C)cc2)[C@H](c2ccccc2C(F)(F)F)C1(C#N)C#N,1,-35*,-22,8,-3
COc1cccc(CNC(=O)Cn2c(=O)n3nc(-c4cccc(F)c4)nc3c3ccccc32)c1,-2,/,/,-8,-1
CCN(CC)S(=O)(=O)c1ccc2c(c1)c(=O)c(C(=O)N1CCc3ccccc3C1)cn2C,0,-37*,14,-5,5
CCOc1ccc(CNS(=O)(=O)c2cc(CN3C(=O)c4cccnc4C3=O)ccc2OC)cc1,-1,-54*,-8,1,3
CCOC(=O)c1[nH]ncc1CN1CCCC(C(=O)c2ccc(OC)c(OC)c2)C1 (stereo not drawn),2,-1,-4,0,0
Cc1cccc(-n2ccnc2SCC(=O)Nc2ccccc2C(F)(F)F)c1,1,-40*,/,-6,-4
C=CCSc1nnc(-c2cc3c(-c4ccccc4)nn(C)c3s2)n1C,2,-46*,-19,-18,-1
COc1ccc(OC)c(NC(=O)CSc2nccn2-c2cc(C)cc(C)c2)c1,4,-13,/,-13,3
COc1ccc(CN2CCCC(N3CCN(c4ccc(OC)cc4)CC3)C2)cc1 (stereo not drawn),3,16,-58*,-6,-2
CN(C)CCC=C1c2ccccc2CCc2ccccc21,11,-67*,-20,-11,-5
CCOC(=O)c1c(C)[nH]c(C(=O)OCC(=O)NCc2ccco2)c1C,/,/,21,1,/
C[C@H](NC(=O)c1nc[nH]c1C(=O)N1CCN(C(=O)OC(C)(C)C)CC1)c1ccccc1,0,3,-5,-13,12
Cc1ccccc1OCC(=O)OCc1cc(=O)n2nc(-c3cccs3)sc2n1,2,-8,/,0,-4
CCOC(=O)N[C@H](Cc1c[nH]c2ccccc12)C(=O)Nc1cccc(Cl)c1,8,-41*,/,-5,-3
CCCCCCc1cc2cc(S(=O)(=O)c3ccc(Cl)cc3)c(=O)oc2cc1O,32*,-6,19,21,-2
CC(C)(C)NC(=O)CSc1nnnn1C(C)(C)C,4,-38*,?,0,-10
O=C1O[C@H]2[C@H](O)[C@@H]1OC(O)[C@H]2O (stereo partly drawn),/,/,/,5,/
N#Cc1c(C(F)(F)F)cc(-c2ccccc2)nc1SCc1nc(N)nc(N2CCOCC2)n1,70*,-17,10,1,-3
COc1ccc(C(c2c(O)cc(C)n(Cc3ccco3)c2=O)N2CCN(c3ccccc3)CC2)cc1 (stereo not drawn),0,7,/,-12,-1
O=C(O)c1ccc(CSc2nnc(SCc3ccccc3)s2)cc1,2,-47*,3,5,-5
Cc1cc(C)nc(S/C=C/C(=O)c2ccccc2F)n1,0,-28,-85*,-17,3
CCN(CC)c1ccc(/C=N/N2C(=O)c3ccccc3C2=O)c(O)c1,4,-2,2,2,-3
